In PubChem BioAssay (NCATS):
Records with an inconclusive call do not appear. The source made the active and inactive calls. Calls come from the whole dose curve; as a rule, active = well fitted curve in the direction sought with a large enough effect; inconclusive = small, poorly fitted or top-dose-only effect, or another doubt; inactive = no such curve, though single readings can be large; an effect the other way counts as inactive or inconclusive.

Columns and labels:
[1] = biological target: Rap guanine nucleotide exchange factor 3 (Homo sapiens) (UniProt O95398); assay: Confirmatory qHTS for agonist of cAMP-regulated guanine nucleotide exchange factor 3 (EPAC1) (AID 1645881);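 note: EPAC1 catalysed release of BODIPY-GDP from Rap1B seen as fluorescence loss; 100% = effect of cAMP agonist control; nearly all actives have a fitted effect of over 75% in size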
[2] = biological target: Rap guanine nucleotide exchange factor 4 (Homo sapiens) (UniProt Q8WZA2); assay: Confirmatory qHTS for agonist of cAMP-regulated guanine nucleotide exchange factor 4 (EPAC2) (AID 1645884);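 note: nucleotide exchange releases bodipy-GDP from Rap1 and this lowers its fluorescence; % is set by controls: 0 for no effect and ±100 for the full control effect; nearly all actives have a fitted effect of over 65% in size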
[3] = biological target: Rap guanine nucleotide exchange factor 4 (Homo sapiens) (UniProt Q8WZA2); assay: Confirmatory qHTS for antagonist of cAMP-regulated guanine nucleotide exchange factor 4 (EPAC2) (AID 1645885); note: nearly all actives have a fitted effect of over 25% in size; note: potency is the fitted concentration of half-maximal effect
[4] = biological target: Rap guanine nucleotide exchange factor 3 (Homo sapiens) (UniProt O95398); assay: Counterscreen qHTS for agonist of cAMP-regulated guanine nucleotide exchange factor 3 (EPAC1) (AID 1645889); note: % of control where 0% means no effect; nearly all actives have a fitted effect of over 40% in size
Summary of the method: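 Rap1B–BODIPY-GDP (250 nM) with 50 uM GDP; compounds pin-transferred to 9.74 nM–152 uM final (activator) or from 7.32 nM upwards (inhibitor). Fluorescence Ex/Em 480/540 nm read at 5 and 30 min, then after adding cAMP or buffer, at room temperature.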

Rap guanine nucleotide exchange factor 3 (Homo sapiens), sequence (O95398 whole entry, looked up): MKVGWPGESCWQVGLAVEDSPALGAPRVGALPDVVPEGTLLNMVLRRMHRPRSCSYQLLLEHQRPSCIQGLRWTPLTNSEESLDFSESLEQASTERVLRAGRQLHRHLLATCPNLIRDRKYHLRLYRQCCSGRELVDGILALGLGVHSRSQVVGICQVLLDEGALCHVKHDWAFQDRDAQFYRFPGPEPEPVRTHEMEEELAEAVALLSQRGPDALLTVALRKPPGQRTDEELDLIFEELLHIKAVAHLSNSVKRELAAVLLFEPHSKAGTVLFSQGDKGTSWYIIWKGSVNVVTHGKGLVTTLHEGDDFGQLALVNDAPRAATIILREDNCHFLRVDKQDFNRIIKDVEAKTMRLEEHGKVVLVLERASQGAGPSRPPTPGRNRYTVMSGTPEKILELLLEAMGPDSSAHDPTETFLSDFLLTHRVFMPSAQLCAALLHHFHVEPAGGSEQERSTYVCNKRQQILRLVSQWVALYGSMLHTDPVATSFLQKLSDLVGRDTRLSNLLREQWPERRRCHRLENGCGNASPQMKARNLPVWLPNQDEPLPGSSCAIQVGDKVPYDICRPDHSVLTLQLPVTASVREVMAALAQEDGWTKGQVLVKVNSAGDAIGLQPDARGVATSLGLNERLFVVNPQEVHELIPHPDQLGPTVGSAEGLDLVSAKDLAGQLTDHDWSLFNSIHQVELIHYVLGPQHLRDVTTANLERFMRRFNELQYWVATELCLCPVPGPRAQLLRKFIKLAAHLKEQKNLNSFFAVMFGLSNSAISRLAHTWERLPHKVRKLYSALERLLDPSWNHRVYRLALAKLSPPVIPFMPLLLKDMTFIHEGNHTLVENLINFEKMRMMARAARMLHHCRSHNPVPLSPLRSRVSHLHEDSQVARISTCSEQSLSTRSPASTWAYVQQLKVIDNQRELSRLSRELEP
Rap guanine nucleotide exchange factor 4 (Homo sapiens), sequence (Q8WZA2 whole entry, looked up): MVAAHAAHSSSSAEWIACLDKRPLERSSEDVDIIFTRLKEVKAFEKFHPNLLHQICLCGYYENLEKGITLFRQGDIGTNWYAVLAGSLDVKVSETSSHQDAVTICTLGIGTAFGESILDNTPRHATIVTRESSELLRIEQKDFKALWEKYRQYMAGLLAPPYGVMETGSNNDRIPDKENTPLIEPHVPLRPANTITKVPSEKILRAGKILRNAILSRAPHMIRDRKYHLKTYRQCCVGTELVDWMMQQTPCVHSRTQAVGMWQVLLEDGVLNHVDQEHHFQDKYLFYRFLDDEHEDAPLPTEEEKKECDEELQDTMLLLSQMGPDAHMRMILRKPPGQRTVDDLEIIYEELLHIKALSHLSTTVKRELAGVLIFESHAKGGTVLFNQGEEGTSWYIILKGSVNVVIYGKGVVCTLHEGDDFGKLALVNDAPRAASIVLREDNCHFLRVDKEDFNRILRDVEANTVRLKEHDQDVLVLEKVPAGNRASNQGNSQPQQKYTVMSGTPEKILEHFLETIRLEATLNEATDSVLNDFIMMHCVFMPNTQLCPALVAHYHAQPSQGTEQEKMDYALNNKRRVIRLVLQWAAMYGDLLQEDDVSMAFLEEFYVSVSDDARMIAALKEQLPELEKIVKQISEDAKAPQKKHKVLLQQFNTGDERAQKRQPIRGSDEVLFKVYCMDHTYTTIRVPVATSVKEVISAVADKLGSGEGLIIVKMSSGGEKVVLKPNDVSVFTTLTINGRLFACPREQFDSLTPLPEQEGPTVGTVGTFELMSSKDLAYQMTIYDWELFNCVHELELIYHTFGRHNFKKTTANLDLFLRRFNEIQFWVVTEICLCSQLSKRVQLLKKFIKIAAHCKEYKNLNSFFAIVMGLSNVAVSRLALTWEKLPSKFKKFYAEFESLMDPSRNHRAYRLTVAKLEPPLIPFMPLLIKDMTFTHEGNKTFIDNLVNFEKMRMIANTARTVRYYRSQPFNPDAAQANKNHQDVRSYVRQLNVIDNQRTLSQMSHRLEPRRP

COc1ccc(N2C(=O)CSC23C(=O)N(Cc2cccc(C(F)(F)F)c2)c2ccccc23)cc1 (stereo not drawn)
inactive: Potency [1] | Potency [2] | outcome [3] inactive [at 12.7 µM] | Potency [4]

CCCCOC(=O)C1=C(C)Nc2nnnn2C1c1ccccc1Cl (stereo not drawn)
inactive: Potency [1] | Potency [2] | Potency [3] | Potency [4]

C=CC(C)N1C(=O)S/C(=C\c2ccc(N3CCOCC3)cc2C)C1=O (stereo not drawn)
active: Potency [3] 84.9 µM
inactive: Potency [1] | Potency [2] | Potency [4]

O=C(Nc1ccc(Cl)cc1)Nc1ccccc1NS(=O)(=O)c1cccs1
inactive: Potency [1] | activation [2] 7.96% [at 17.1 µM, percent relative to cAMP agonist control] | Potency [3] | activation [4] 27.1% [at 30.8 µM]

CCCn1c(/C=C/c2ccco2)nc2ccccc21
inactive: Potency [1] | activation [2] -2.96% [at 17.1 µM, percent relative to cAMP agonist control] | Potency [3] | activation [4] 26.1% [at 30.8 µM]

Cc1cc(C)cc(N(CC(=O)Nc2ccc(C(F)(F)F)cc2)S(=O)(=O)c2c(C)[nH]c(=O)[nH]c2=O)c1
inactive: Potency [1] | Potency [2] | Potency [3] | Potency [4]

CCOc1ccccc1CNC(=O)Cn1nc(C)c2c(C)n(-c3ccc(C)cc3)nc2c1=O
inactive: Potency [1] | activation [2] -0.659% [at 17.1 µM, percent relative to cAMP agonist control] | Potency [3] | activation [4] 18.3% [at 30.8 µM]

CCO[C@H]1OC(C(=O)NCc2ccccc2)=C[C@@H](c2ccc(C(F)(F)F)cc2)[C@@H]1CCCO
inactive: Potency [1] | Potency [2] | Potency [3] | Potency [4]

Cc1ccc(N=Cc2cc3c(cc2[N+](=O)[O-])OCO3)cc1[N+](=O)[O-]
inactive: Potency [1] | activation [2] -8.35% [at 17.1 µM, percent relative to cAMP agonist control] | Potency [3] | activation [4] -2.33% [at 30.8 µM]

C/C(=N\NC(=O)c1ccc(N/N=C(\C)c2ccc(O)cc2)cc1)c1ccc(O)cc1
inactive: Potency [1] | activation [2] 15.6% [at 17.1 µM, percent relative to cAMP agonist control] | Potency [3] | activation [4] 11.7% [at 30.8 µM]

COc1cccc(S(=O)(=O)Nc2ccc3c(c2)[C@@H]2C[C@@H](CC(=O)NCc4ccc(Cl)cc4)O[C@@H](CO)[C@@H]2O3)c1
inactive: Potency [1] | Potency [2] | Potency [3] | Potency [4]

OC(c1ccccc1)(c1nc(-c2cccc(C(F)(F)F)c2)cs1)C(F)(F)F (stereo not drawn)
inactive: Potency [1] | Potency [2] | Potency [3] | Potency [4]

COCOCCn1cc(CN2CCS(=O)(=O)N(Cc3ccc(-c4ccc(F)cc4)cc3)C(CC(C)C)C2=O)nn1 (stereo not drawn)
active: Potency [3] 8.49 µM
inactive: Potency [1] | Potency [2] | Potency [4]

CC(C)CCOP(=O)(c1ccc(N(C)C)cc1)C(O)c1c(Cl)cccc1Cl (stereo not drawn)
inactive: Potency [1] | activation [2] 13.3% [at 17.1 µM, percent relative to cAMP agonist control] | Potency [3] | activation [4] 2.73% [at 30.8 µM]

O=Nc1c(O)n(Cc2cccc(C(F)(F)F)c2)c2ccccc12
inactive: Potency [1] | Potency [2] | Potency [4]
active: Potency [3] 47.8 µM

COc1cc(/C=C(\C#N)C(=O)Nc2ccccc2C(=O)O)cc(Cl)c1OC
inactive: Potency [1] | Potency [2] | Potency [3] | Potency [4]

CCCC(=O)NC(c1ccc(C)cc1)c1ccc2cccnc2c1O (stereo not drawn)
inactive: Potency [1] | activation [2] 0% [at 17.1 µM, percent relative to cAMP agonist control] | Potency [3] | activation [4] 7.43% [at 30.8 µM]

CN(C)c1ccc(C=C(C#N)C(=O)c2ccccc2)cc1Br
inactive: Potency [1] | Potency [2] | Potency [3] | Potency [4]

CC(C)C(=O)Nc1nc2c(s1)CC(C(C)(C)C)CC2 (stereo not drawn)
inactive: Potency [1] | Potency [2] | Potency [3] | Potency [4]

COc1ccc(C2CC(=O)c3c(O)cc(O)cc3O2)c(CC=C(C)C)c1OC (stereo not drawn)
inactive: Potency [1] | Potency [2] | Potency [4]
active: Potency [3] 67.5 µM

Cc1cccc(N2CC(C(=O)Nc3nnc(SCC(=O)NCC4CCCO4)s3)CC2=O)c1 (stereo not drawn)
inactive: Potency [1] | Potency [2] | Potency [3] | Potency [4]

CC(=O)N(CCC(c1ccco1)C(C)C)Cc1ccc(Cl)cc1 (stereo not drawn)
inactive: Potency [1] | Potency [2] | Potency [3] | Potency [4]

N#Cc1c(NC(=O)C2CC=CCC2C(=O)O)sc2c1CCCCCC2 (stereo not drawn)
inactive: Potency [1] | activation [2] -2.41% [at 17.1 µM, percent relative to cAMP agonist control] | Potency [3] | activation [4] 6.58% [at 30.8 µM]

O=C(NCc1ccc(OC(F)(F)F)cc1)C1CC(c2ccccc2C(F)(F)F)=NO1 (stereo not drawn)
inactive: Potency [1] | activation [2] 4.05% [at 17.1 µM, percent relative to cAMP agonist control] | Potency [3] | activation [4] 3.19% [at 30.8 µM]

COCc1nc2ccccc2n1Cc1ccc(C(C)(C)C)cc1
inactive: Potency [1] | Potency [2] | Potency [3] | Potency [4]

CC1Sc2ccc(C#N)cc2N(Cc2cccc(C(F)(F)F)c2)C1=O (stereo not drawn)
inactive: Potency [1] | Potency [2] | Potency [3] | Potency [4]

CCCC[C@@H]1C[C@H]1[C@@H](NC(=O)c1ccco1)c1ccc(Cl)cc1
inactive: Potency [1] | Potency [2] | Potency [3] | Potency [4]

CCCCC[C@H](C)N1C[C@@H](COCc2ccccc2)Oc2cc(N3CC[C@H](O)C3)ccc2S1(=O)=O
active: Potency [3] 19 µM
inactive: Potency [1] | Potency [2] | Potency [4]

Cc1cc(-c2ccc(/C=N/n3cnnc3)o2)ccc1Cl
inactive: Potency [1] | Potency [2] | Potency [3] | Potency [4]

CCC[C@H]1CC(=O)C=C(c2ccsc2)ON1C(=O)OC(C)(C)C
inactive: Potency [1] | Potency [2] | Potency [3] | Potency [4]

O=C(O)CN1C(=O)/C(=C\c2cccc(OCc3ccc(F)cc3)c2)SC1=S
inactive: Potency [1] | activation [2] 1.62% [at 17.1 µM, percent relative to cAMP agonist control] | Potency [3] | activation [4] 14.2% [at 30.8 µM]

Cc1cc(C(=O)Nc2ccon2)c(C)o1
inactive: Potency [1] | Potency [2] | Potency [4]
active: Potency [3] 84.9 µM
